Cruzain inh noDet: cruzain (T. cruzi) inhibition without detergent | Potency, µM, for the others: max response, negative = inhibition, hits mostly inhibitors | 2.3% of 200,000 active | P25779 | purified cruzain, Z-FR-AMC fluorescence, no detergent;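 note: plate controls were enzyme without inhibitor for no effect and buffer without enzyme for full effect; nearly all actives have a fitted effect of over 40% in size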
Target sequence (P25779 123-467 limits assumed): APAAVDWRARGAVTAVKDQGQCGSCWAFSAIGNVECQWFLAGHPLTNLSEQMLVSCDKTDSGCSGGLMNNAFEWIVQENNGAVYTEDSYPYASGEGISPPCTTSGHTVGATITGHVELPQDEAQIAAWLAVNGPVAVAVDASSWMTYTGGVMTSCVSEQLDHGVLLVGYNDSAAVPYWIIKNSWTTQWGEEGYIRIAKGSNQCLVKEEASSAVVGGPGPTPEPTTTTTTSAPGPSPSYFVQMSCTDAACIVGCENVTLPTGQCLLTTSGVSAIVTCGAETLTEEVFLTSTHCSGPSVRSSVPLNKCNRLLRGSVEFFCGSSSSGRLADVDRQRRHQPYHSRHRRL
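Purified cruzain at 1.5 nM, pre-incubated 15 min with compound at room temperature in 100 mM sodium acetate pH 5.5, 5 mM DTT, 0.00005% Triton X-100. Reaction started with 2 uM Z-FR-AMC; AMC fluorescence increase over 60 s gives rate.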
Cruzain Triton: blocks cruzain activity in presence of Triton detergent; P25779; purified cruzain, Z-FR-AMC fluorescence, 0.01% Triton; Potency, µM, without a hit: max response, negative = inhibition, actives largely listed as inhibitors; 0.43% of 200,000 active; AID 1478;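 note: plate controls were neutral wells for no effect and buffer without enzyme for full effect; nearly all actives have a fitted effect of over 40% in size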
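Cruzain (1.5 nM) preincubated 15 min at RT with compound in 100 mM sodium acetate pH 5.5, 5 mM DTT, 0.01% Triton X-100. Reaction started with 2 uM Z-FR-AMC; AMC fluorescence (ex 360/em 450 nm) change over 60 s gave rate.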
* hit, by the source's call; ? = inconclusive. Sampled rows, rich in hits. Any-hit rate of the full collection: about 2.5%. Calls come from the whole dose curve; as a rule, active = well fitted curve in the direction sought with a large enough effect; inconclusive = small, poorly fitted or top-dose-only effect, or another doubt; inactive = no such curve, though single readings can be large; an effect the other way counts as inactive or inconclusive. Potency is the fitted concentration of half-maximal effect.

SMILES | Cruzain inh noDet | Cruzain Triton
Cc1ccc(C(=O)Nc2nnc(SCc3cc(=O)c4c(C)ccc(C)c4[nH]3)s2)cc1 | -28.6% | 1.4%
Cc1ccc(-c2csc(Cc3nc(-c4cc5ccccc5oc4=O)cs3)n2)cc1 | 6.31µM* | 2.2%
COc1ccc2[nH]c3c(c2c1)CCn1c-3nc2ccccc2c1=O | -13.4% | 1.4%
O=C(COc1ccc2c(C(F)(F)F)cc(=O)oc2c1)NCc1cccs1 | -15.2% | -1.0%
Cc1ccc(NC(=O)Nc2nnc(CSCCOc3ccc(Cl)cc3)s2)cc1 | 7.94µM* | 0.0%
COc1ccc([N+](=O)[O-])cc1NC(=O)Nc1ccccc1 | -0.1% | -8.4%
Oc1ccc(C2=NNC(=NCc3ccc4c(c3)OCO4)SC2)c(O)c1 | ? | -13.4%
c1ccc(-c2ccc(C3=Nn4c(nnc4-c4cc(-c5ccccc5)n[nH]4)SC3)cc2)cc1 | 3.16µM* | 1.1%
Oc1ccc2c(c1-c1c(O)c(Br)cc3c1CCCC3)CCCC2 | 3.5% | 0.1%
NC(=O)CSc1nc2ccccc2n1Cc1ccccc1 | -3.4% | -3.7%
O=C(O)c1ccc2nc(-c3ccccc3)sc2c1 | -7.9% | -5.4%
Cc1cccc(CCNC(=O)c2sc3nc4n(c(=O)c3c2C)CCCC4)c1 | -11.1% | -2.3%
O=c1c2ccccc2nc(SCc2nnc(-c3ccccc3Br)o2)n1-c1ccccc1 | 31.6µM* | -1.3%
Cc1cccc(CC(=O)NCc2nc3cccnc3n2Cc2ccc(F)cc2)c1 | 1.4% | -0.4%
CO[C@@H](CCO)C[C@H]1O[C@H](C(=O)OC(C)C)CC[C@@H]1C | -3.8% | 0.2%
COC(=O)c1sccc1NC(=S)N1CCN(c2cccc(C)c2C)CC1 | 15.8µM* | -2.1%
CC1=NN(C(N)=S)C(=O)C1N=Nc1ccc(C)cc1C (stereo unspecified) | ? | -17.2%
O=C(CN1C(=O)c2ccccc2C1=O)OC(C(=O)c1ccc(Cl)cc1)c1ccccc1 (stereo unspecified) | 31.6µM* | 1.6%
C=CCn1c(=NC(=O)c2sc3ccccc3c2Cl)sc2cc(S(N)(=O)=O)ccc21 | 20µM* | -25.9%
C=CCNc1ncnc2c1[nH]c1ccc(Cl)cc12 | 12.6µM* | ?
CCOC(=O)c1c(NC(=O)CSc2ncnc3ccccc23)sc(C(C)=O)c1C | ? | -2.6%
Cc1[nH]c(=O)[nH]c(=O)c1CSc1nnc([C@@H](NC(=O)OC(C)(C)C)C(C)C)o1 | 0.0% | 9.5%
C#CCn1c(=NC(=O)c2ccc(S(=O)(=O)N3CCCc4ccccc43)cc2)sc2cc(S(N)(=O)=O)ccc21 | 7.94µM* | -2.0%
CN(C)c1ccc(C(CNC(=O)c2ccccc2Cl)N2CCc3ccccc32)cc1 (stereo unspecified) | 31.6µM* | -16.9%
O=c1cc(-c2ccccc2)nc2nc(-c3ccco3)[nH]n12 | 0.398µM* | -0.6%
SMILES | Cruzain inh noDet | Cruzain Triton
O=c1c(/C=N/Nc2ccccc2)c(Sc2nnnn2-c2ccccc2)nc2ccccn12 | 15.8µM* | -5.7%
CCCC(=O)Nc1nc2c(s1)CC(C(C)(C)C)CC2 (stereo unspecified) | -8.9% | 0.0%
C=C1CCO[C@@]2([C@H](O)[C@@](C)(O)CO)NC(=O)[C@]1(O)NC2=O | 6.5% | 5.1%
CCOC(=O)c1ccc2c(c1)N(Cc1ccccc1)C(=O)c1ccccc1S2 | -18.2% | 0.2%
COc1cc(/C=N/Nc2ccc(Cl)cc2)ccc1OC(=O)c1cccs1 | 7.94µM* | -3.0%
COc1ccc([N+](=O)[O-])cc1C1NN=C(c2ccccc2O)S1 (stereo unspecified) | 20µM* | -0.5%
O=C(N/N=C/c1cccc([N+](=O)[O-])c1)c1cccs1 | -3.3% | -5.5%
CCCC(C)C(=O)Nc1nc(C)c(-c2csc(Nc3cc(Cl)ccc3C)n2)s1 (stereo unspecified) | 12.6µM* | 4.1%
Cc1nn2c(=O)cc(COC(=O)c3ccc(NC(=O)c4cccs4)cc3)nc2s1 | 6.7% | -0.3%
CCc1cccc(-n2nnc(-c3nsc(NC(=O)c4cccs4)n3)c2C)c1 | 12.8% | 2.7%
N#Cc1c(-c2cccnc2)c2c([nH]c1=S)CCCC2 | -1.5% | -2.0%
CCOC(=O)/C(C#N)=C/c1c[nH]c2ccccc12 | 0.9% | -14.9%
COc1cccc(CNC(=O)Cn2nc3c(cc2=O)CCCC3)c1OC | -6.3% | 0.2%
COc1cc(/C=N/NC(=O)C(=O)/C=C2\NC3(CCCC3)Cc3ccccc32)ccc1O | -1.9% | -7.6%
Cc1ccc2c(c1)c1c3n2CCN(C(=O)CN2CCN(C)CC2)C3CCC1 (stereo unspecified) | -9.6% | -3.4%
COc1ccc(Nc2oc(COc3ccccc3F)nc2C#N)cc1 | 25.1µM* | -21.4%
CCOC(=O)c1cnn(-c2nc(SC)nc3sc4c(c23)CCC4)c1N | 7.94µM* | 0.8%
COc1cc2c(cc1NC(=O)C(C)N1CCN(S(=O)(=O)c3ccccc3[N+](=O)[O-])CC1)oc1ccccc12 (stereo unspecified) | 0.794µM* | 2.6%
CC(C)(C)C1CCc2onc(C(=O)Nc3cccc(O)c3)c2C1 (stereo unspecified) | 5.3% | -0.4%
NC(=S)N/N=C/C=C/c1ccccc1 | 15.8µM* | 25.1µM*
CCCCN1CC(c2nc3ccccc3n2CCCCOc2cccc(C)c2C)CC1=O (stereo unspecified) | 1.8% | -2.3%
CCCN(CCC)c1nn2c(=O)c(C(=O)NCc3cccc(OC)c3)cnc2s1 | 13.9% | -9.6%
O=C(NC1=NCCS1)C12CC3CC(C1)CC(C(=O)NC1=NCCS1)(C3)C2 | -7.0% | 5.5%
CCc1ccccc1NC(=O)c1sc(-n2nc(C)c(Cc3ccccc3)c2C)nc1C | -5.4% | -2.1%
COc1ccc(OC)c(NC(=O)c2cc3cc(C)ccc3n2C)c1 | 3.4% | -10.2%
SMILES | Cruzain inh noDet | Cruzain Triton
O=C(Cn1c(=O)n(CCc2c[nH]c3ccccc23)c(=O)c2cccnc21)Nc1ccccc1F | ? | -1.7%
CCOCCCNC(=O)C1CCN(C(=O)c2cc3sccc3n2C)CC1 | 1.8% | -2.1%
Cc1ccc(-c2csc(-c3c(N)c(C(=O)c4ccc5c(c4)OCO5)n4ccccc34)n2)cc1 | ? | -1.6%
N#C/C(=C\c1c[nH]c2ccccc12)C(=O)Nc1ncc(Cc2ccc(Cl)cc2Cl)s1 | 7.94µM* | -1.5%
Cc1ccc(C)c(CN2C(=O)c3ccccc3S(=O)(=O)c3ccc(C(=O)Nc4ccccc4C(F)(F)F)cc32)c1 | ? | -5.2%
Cc1cc(-n2c(C)nc3ccccc3c2=O)ccc1NC(=O)c1cccc([N+](=O)[O-])c1 | -14.3% | -2.1%
C=Cc1ccc(Cn2c(C(=O)O)c(CNC3CCCCC3)c3ccc(OC)cc32)cc1 | 11.0% | -7.0%
COC(=O)N/N=C\c1ccc(-c2cc(Cl)c(Cl)cc2Cl)o1 | ? | -4.2%
NC1=C(c2ccc(F)cc2)C(=O)CS1 | 15.8µM* | ?
COc1ccc(CCNc2nc(-c3sc(N)nc3C)cs2)cc1OC | 10µM* | 14.1µM*
Cc1nn(C(C)C(=O)NC2CCCCC2)c(=O)c2c1sc1ccccc12 (stereo unspecified) | 6.1% | -8.8%
COC(=O)c1ccc(NC(=O)N2CCN(c3nnc(C)c4c(C)n(-c5ccccc5)nc34)CC2)cc1 | 20.3% | -2.6%

Screens deposited in PubChem BioAssay by National Center for Advancing Translational Sciences (NCATS).
